Assay results taken from PubChem BioAssay (NCI).
The panel holds about 79,000 compounds, 15% with a hit somewhere; the sample as a whole holds those more often. Values without a mark were called inactive. The source made the active and inactive calls. Cut-off read from the data, not from the text of the source: active = growth inhibition above about 70%; inactive = the rest.

Assays:
[1] = NCI Yeast Anticancer Drug Screen. Data for the mec2-1 strain (AID 157); details: S. cerevisiae mec2-1 strain, hits give high values
Outline: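 Test agents were screened against the mec2-1 yeast strain, with defined DNA repair or cell cycle alteration. Growth was scored as inhibition against vehicle-only controls.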

[2] = NCI Yeast Anticancer Drug Screen. Data for the rad14 strain (AID 159);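 note: 0% = growth of vehicle-treated control cultures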; details: S. cerevisiae rad14 strain growth inhibition, hits give high values
Outline: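 Vehicle-treated cultures served as the baseline for growth inhibition of a DNA repair-mutant yeast strain exposed to each compound.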

[3] = NCI Yeast Anticancer Drug Screen. Data for the sgs1 mgt1 strain (AID 161);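 note: 0% = growth of cultures given vehicle only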; details: S. cerevisiae sgs1 mgt1 strain, hits give high values
Outline: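 Read-out: growth inhibition vs vehicle controls. Cells: mutant yeast strain deficient in DNA damage repair.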

[4] = NCI Yeast Anticancer Drug Screen. Data for the cln2 rad14 strain (AID 165);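 note: 0% = growth equal to vehicle treated cultures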; details: S. cerevisiae cln2 rad14 strain, hits give high values
Outline: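 Growth of compound-exposed yeast (cln2 rad14 genotype) measured and expressed as inhibition relative to vehicle.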

[5] = NCI Yeast Anticancer Drug Screen. Data for the bub3 strain (AID 167); details: S. cerevisiae bub3 mutant strain, hits give high values
Outline: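 Inhibition values come from growth of compound-treated mutant yeast normalised to vehicle-treated controls.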

[6] = NCI Yeast Anticancer Drug Screen. Data for the wt2 strain (AID 169);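 note: 0% = growth of vehicle-treated yeast cultures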; details: S. cerevisiae wt2 strain growth inhibition, hits give high values
Outline: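 Genetically defined yeast strains from a DNA-repair/cell-cycle panel were used. Compound-exposed yeast growth was measured, and the inhibition was calculated relative to vehicle treatment.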

[7] = NCI Yeast Anticancer Drug Screen. Data for the mlh1 strain (AID 171);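 note: 0% = growth of vehicle-treated control cultures of the same strain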; details: S. cerevisiae mlh1 strain growth inhibition, hits give high values
Outline: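 Here the genetically defined yeast mutant is grown with each compound, and the extent to which its growth falls below that of vehicle-exposed cells is reported.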

[8] = NCI Yeast Anticancer Drug Screen. Data for the sgs1 strain (AID 173);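 note: 0% = growth of vehicle-only control cultures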; details: S. cerevisiae sgs1 mutant, hits give high values
Outline: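 Relative growth inhibition, referenced to vehicle, was determined in a yeast strain with a defined alteration affecting DNA damage repair or cell cycle control after compound exposure.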

[9] = NCI Yeast Anticancer Drug Screen. Data for the wt1 strain (AID 149);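 note: 0% = growth of vehicle-treated wt1 cultures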; details: S. cerevisiae wt1 strain (SPY 50644) growth inhibition, hits give high values
Outline: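 Vehicle-normalised growth inhibition; strain wt1; compound exposure.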

[10] = NCI Yeast Anticancer Drug Screen. Data for the rad50EPP+ strain (AID 151);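 note: 0% = growth of vehicle-treated control cultures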; details: S. cerevisiae rad50 mutant strain, hits give high values
Outline: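 One strain with a rad50 alteration (rad50EPP+) was compound-treated, its growth then compared to that of vehicle controls.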

[11] = NCI Yeast Anticancer Drug Screen. Data for the mgt1 strain (AID 153); details: S. cerevisiae mgt1 mutant growth inhibition, hits give high values
Outline: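 After exposure of the mgt1 yeast mutant to compound, growth was measured and reported as inhibition compared with vehicle controls.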

[12] = NCI Yeast Anticancer Drug Screen. Data for the rad50 strain (AID 155);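 note: 0% = growth of vehicle-only cultures of the same strain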; details: S. cerevisiae rad50 strain growth inhibition, hits give high values
Outline: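 A DNA repair-deficient yeast mutant serves as the test organism; compound-induced growth inhibition is calculated against vehicle-treated cells.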

[13] = NCI Yeast Anticancer Drug Screen. Data for the CLN2oe strain (AID 163);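 note: 0% = growth of vehicle-only control cultures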; details: S. cerevisiae CLN2oe strain, hits give high values
Outline: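 Here, growth inhibition in a cell-cycle-altered yeast strain after compound exposure was quantified against vehicle control growth.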

[14] = NCI Yeast Anticancer Drug Screen. Data for the mlh1 rad18 strain (AID 175); details: S. cerevisiae mlh1 rad18 strain growth inhibition, hits give high values
Outline: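 In this whole-cell yeast screen, a strain with altered DNA damage repair is challenged with compound, and its growth is measured against matched vehicle-treated controls.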

[15] = NCI Yeast Anticancer Drug Screen. Data for the rad18 strain (AID 177); details: S. cerevisiae rad18 mutant growth inhibition, hits give high values
Outline: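 Screen uses a yeast strain with a defined lesion in DNA damage repair; compound effect is read as loss of growth compared to untreated vehicle cultures.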

[16] = at 5.0 µM (retest, dose inferred, filed as 0.5)
[17] = at 50.0 µM (retest, dose inferred, filed as 5.0)

## CC(=O)/C(=C\c1ccc(Cl)c(Cl)c1)C(=O)C(C)CN(C)C (stereo not drawn)
[1]; at 100.0 µM
  growth inhibition: 93% (active)
[2]; at 1.2 µM
  growth inhibition: -3%
[2]; at 3.7 µM
  growth inhibition: 2%
[2]; at 11.0 µM
  growth inhibition: -8%
[2]; at 33.0 µM
  growth inhibition: 22%
[2]; at 100.0 µM
  growth inhibition: 92% (active)
[3]; [16]
  growth inhibition: -8%
[3]; [17]
  growth inhibition: 97% (active)
[3]; at 50.0 µM
  growth inhibition: 85.7% (active)
[4]; [16]
  growth inhibition: -1%
[4]; [17]
  growth inhibition: 93% (active)
[4]; at 50.0 µM
  growth inhibition: 81.2% (active)
[5]; at 1.2 µM
  growth inhibition: 7%
[5]; at 3.7 µM
  growth inhibition: -1%
[5]; [16]
  growth inhibition: 12%
[5]; at 11.0 µM
  growth inhibition: 11%
[5]; at 33.0 µM
  growth inhibition: 53%
[5]; [17]
  growth inhibition: 96% (active)
[5]; at 50.0 µM
  growth inhibition: 82.8% (active)
[5]; at 100.0 µM
  growth inhibition: 93% (active)
[6]; at 1.2 µM
  growth inhibition: -12%
[6]; at 3.7 µM
  growth inhibition: -6%
[6]; at 11.0 µM
  growth inhibition: -1%
[6]; at 33.0 µM
  growth inhibition: 88% (active)
[6]; at 100.0 µM
  growth inhibition: 98% (active)
[7]; at 1.2 µM
  growth inhibition: 6%
[7]; at 3.7 µM
  growth inhibition: -2%
[7]; at 11.0 µM
  growth inhibition: 10%
[7]; at 33.0 µM
  growth inhibition: 46%
[7]; at 100.0 µM
  growth inhibition: 93% (active)
[8]; at 1.2 µM
  growth inhibition: 40%
[8]; at 3.7 µM
  growth inhibition: 48%
[8]; at 11.0 µM
  growth inhibition: 64%
[8]; at 33.0 µM
  growth inhibition: 76% (active)
[8]; at 100.0 µM
  growth inhibition: 97% (active)

## COc1ccc(C(C)c2cc3c(cc2OCC(C)=O)OCO3)cc1 (stereo not drawn)
[9]; at 1.2 µM
  growth inhibition: -2%
[9]; at 3.7 µM
  growth inhibition: -3%
[9]; at 11.0 µM
  growth inhibition: -5%
[9]; at 33.0 µM
  growth inhibition: -8%
[9]; at 100.0 µM
  growth inhibition: 49%
[10]; at 1.2 µM
  growth inhibition: -3%
[10]; at 3.7 µM
  growth inhibition: 1%
[10]; at 11.0 µM
  growth inhibition: 3%
[10]; at 33.0 µM
  growth inhibition: 12%
[10]; at 100.0 µM
  growth inhibition: 11%
[11]; at 1.2 µM
  growth inhibition: -3%
[11]; at 3.7 µM
  growth inhibition: -2%
[11]; at 11.0 µM
  growth inhibition: -4%
[11]; at 33.0 µM
  growth inhibition: -7%
[11]; at 100.0 µM
  growth inhibition: 42%
[12]; at 1.2 µM
  growth inhibition: 2%
[12]; at 3.7 µM
  growth inhibition: 45%
[12]; [16]
  growth inhibition: 1%
[12]; at 11.0 µM
  growth inhibition: 26%
[12]; at 33.0 µM
  growth inhibition: 9%
[12]; [17]
  growth inhibition: 14%
[12]; at 50.0 µM
  growth inhibition: -11.3%
[12]; at 100.0 µM
  growth inhibition: 84% (active)
[1]; at 1.2 µM
  growth inhibition: -3%
[1]; at 3.7 µM
  growth inhibition: -1%
[1]; [16]
  growth inhibition: -5%
[1]; at 11.0 µM
  growth inhibition: 0%
[1]; at 33.0 µM
  growth inhibition: -4%
[1]; [17]
  growth inhibition: 7%
[1]; at 50.0 µM
  growth inhibition: -15.1%
[1]; at 100.0 µM
  growth inhibition: 73% (active)
[3]; [16]
  growth inhibition: -4%
[3]; [17]
  growth inhibition: 35%
[3]; at 50.0 µM
  growth inhibition: 9.55%
[13]; at 1.2 µM
  growth inhibition: -4%
[13]; at 3.7 µM
  growth inhibition: -3%
[13]; at 11.0 µM
  growth inhibition: -2%
[13]; at 33.0 µM
  growth inhibition: -10%
[13]; at 100.0 µM
  growth inhibition: 76% (active)
[4]; [16]
  growth inhibition: -6%
[4]; [17]
  growth inhibition: 9%
[4]; at 50.0 µM
  growth inhibition: -48.7%
[5]; at 1.2 µM
  growth inhibition: 2%
[5]; at 3.7 µM
  growth inhibition: 8%
[5]; [16]
  growth inhibition: 5%
[5]; at 11.0 µM
  growth inhibition: 17%
[5]; at 33.0 µM
  growth inhibition: 40%
[5]; [17]
  growth inhibition: 66%
[5]; at 50.0 µM
  growth inhibition: -26.4%
[5]; at 100.0 µM
  growth inhibition: 86% (active)
[6]; at 1.2 µM
  growth inhibition: -3%
[6]; at 3.7 µM
  growth inhibition: 4%
[6]; at 11.0 µM
  growth inhibition: -5%
[6]; at 33.0 µM
  growth inhibition: -6%
[6]; at 100.0 µM
  growth inhibition: 75% (active)
[7]; at 1.2 µM
  growth inhibition: -3%
[7]; at 3.7 µM
  growth inhibition: -4%
[7]; at 11.0 µM
  growth inhibition: -4%
[7]; at 33.0 µM
  growth inhibition: -3%
[7]; at 100.0 µM
  growth inhibition: 76% (active)
[8]; at 1.2 µM
  growth inhibition: -3%
[8]; at 3.7 µM
  growth inhibition: -2%
[8]; at 11.0 µM
  growth inhibition: -1%
[8]; at 33.0 µM
  growth inhibition: -4%
[8]; at 100.0 µM
  growth inhibition: 77% (active)
[14]; [16]
  growth inhibition: -5%
[14]; [17]
  growth inhibition: 45%
[14]; at 50.0 µM
  growth inhibition: 11.4%
[15]; at 1.2 µM
  growth inhibition: -2%
[15]; at 3.7 µM
  growth inhibition: 2%
[15]; at 11.0 µM
  growth inhibition: 6%
[15]; at 33.0 µM
  growth inhibition: 11%
[15]; at 100.0 µM
  growth inhibition: 84% (active)
